Experimental data reported in PubChem BioAssay AID463173 (ICCB-Longwood Screening Facility, Harvard Medical School, 2010).
The campaign covered roughly 52,000 compounds. About 4,300 (8.3%) were called active. Shown is part of a subset that was picked to be rich in actives. Unmarked numbers belong to inactive results. Rule as the data show it: active = survival mostly below about 52% (no sharp cut-off); inactive = mostly above about 56%.

Each compound was assayed on DeltatarO mutant (assay: S. aureus survival, RN4220 and DeltatarO strains – OD600, teichoic acid synthesis inhibitors, primary screen (AID 463173)). Details: S. aureus RN4220 wild type/DeltatarO growth, OD600, 18 h, active compounds read low, screened at 18.75 µg/mL (by protocol).

| Structure (SMILES) | survival |
| --- | --- |
| CCC(C)C(NC(=O)c1cc(C)oc1C)C(=O)O (stereo not drawn) | 95% |
| Cc1ccc(-n2ncc3c(NCCc4ccccc4)ncnc32)cc1Cl | 65% |
| Cn1c(-n2cccc2)c(-c2c(-c3ccccc3)[nH]c3c2c(=O)[nH]c(=O)n3C)c(=O)[nH]c1=O | 60% |
| O=C(NCc1ccccc1)c1ccc2c(c1)nc1n2CCOC1 | 84% |
| Cc1ccc2c(c1)c(=O)c(S(=O)(=O)c1ccc(F)cc1)cn2CC(=O)Nc1ccc2c(c1)OCO2 | 70% |
| CC(C)=NNS(=O)(=O)c1ccc(N2CCCC2=O)cc1 | 71% |
| Cc1ccc(C)c(NS(=O)(=O)c2cc3c4c(c2)C(C)C(=O)N4CCC3)c1 (stereo not drawn) | 106% |
| O=C(Nc1ccc(S(=O)(=O)N(Cc2ccccc2)c2ccccc2)cc1)c1ccccc1F | 58% |
| CCOC(=O)C1CCCN(C(=O)c2ccc3c(c2)N(Cc2ccc(Cl)cc2)C(=O)c2ccccc2S3=O)C1 (stereo not drawn) | 60% |
| Cc1ccccc1CN1CCc2nc(N3CCN(c4ccccn4)CC3)ncc2C1 | 94% |
| O=C(CN1CCSc2ccccc21)N1CCN(c2ccc(F)cc2)CC1 | 88% |
| O=C(NCc1ccccc1Cl)c1ccc(CSCc2ccccc2Cl)o1 | 93% |
| CCC(c1nnnn1CCOC)N1CCN(c2cccc(C(F)(F)F)c2)CC1 (stereo not drawn) | 107% |
| COc1ccc(-c2nnc(SCC(=O)NCc3ccc(C)cc3)nc2-c2ccc(OC)c(OC)c2)cc1OC | 76% |
| COc1ccccc1OCC(=O)Nc1c(C(=O)c2ccc(C)cc2)oc2ccccc12 | 82% |
| COc1ccc(-c2nc3ccccc3s2)cc1NC(=O)c1ccccc1F | 151% |
| Cc1cccc(NS(=O)(=O)c2nnc(NC(=O)C3CCCCC3)s2)c1 | 34% (active) |
| CCOc1ccc(C(=O)Nc2cccc(C(=O)OCc3cc(=O)n4nc(C5CC5)sc4n3)c2)cc1 | 83% |
| CCOC(=O)c1c(C)sc(-c2c(-c3cc(C)ccc3C)[nH]c3c2c(=O)[nH]c(=O)n3C)c1O | 40% (active) |
| Cc1cccc(CSc2nc(-c3cccs3)ccc2C#N)c1 | 18% (active) |
| Cc1ccc2c(c1)N(CCC(=O)NCc1ccccc1Cl)C(=O)CO2 | 40% (active) |
| CN(C)C(=O)CSc1n[nH]c(-c2ccccc2)n1 | 103% |
| CCOC(=O)N1CCN(C(=O)c2c(C)nn(-c3cccc(C)c3)c2-n2cccc2)CC1 | 20% (active) |
| CCc1ccc(NC(=O)Cn2c(=O)n(CCCCC(=O)NCc3ccc4c(c3)OCO4)c(=O)c3ccccc32)cc1 | 87% |
| COc1cccc(CNC(=O)CSc2nc(=O)[nH]c3c2CCCC3)c1 | 85% |

| Structure (SMILES) | survival |
| --- | --- |
| Cc1ccccc1-c1noc(CCC(=O)Nc2cccc(C)c2C)n1 | 88% |
| COCCOC(=O)c1c(C)oc2c1cc(NS(=O)(=O)c1ccc(Cl)c(C)c1)c1ccccc12 | 44% (active) |
| CCOC(=O)c1ccc(N2CCN(c3ccc(F)cc3)CC2)c(NC(=O)Nc2cccc(OC)c2)c1 | 70% |
| O=S(=O)(Nc1nc2n(n1)C(c1ccc(F)cc1)C=C(c1ccc(Cl)cc1)N2)c1ccccc1 (stereo not drawn) | 42% (active) |
| CC1CCN(CCCNC(=O)c2cc(Sc3ccc(F)cc3)nc3ccccc23)CC1 | 68% |
| CCCn1c(CCC(=O)Nc2ccc(OCC)cc2)nc2cccnc21 | 93% |
| O=C(NCc1cccc(Cl)c1)c1c2c(nc3ccccc13)C(=O)N(C1CCCCC1)C2 | 144% |
| O=c1cc2nc(-c3ccccc3)nc(SCc3cccc(Br)c3)n2[nH]1 | 98% |
| O=C(CSc1cn(CCNC(=O)c2c(F)cccc2F)c2ccccc12)Nc1ccccc1F | 55% |
| COc1ccc(CNC(=O)C2CCC(CNS(=O)(=O)c3ccc4c(c3)CCCC(=O)N4)CC2)cc1 (stereo not drawn) | 87% |
| COc1ccc(Cl)cc1NC(=O)CCc1c(C)nc2c(c1C)c(=O)n(C)c(=O)n2C | 94% |
| O=C(NCc1ccccc1Cl)C1CCN(C(=O)N2CCOc3ccccc32)CC1 | 83% |
| COc1ccc(-c2cc(C(F)(F)F)nc(SCC(=O)NCc3ccc(Cl)cc3)n2)cc1 | 62% |
| COc1cccc(C(=O)NC2CC(=O)N(c3ccc4c(c3)OCCO4)C2)c1OC (stereo not drawn) | 107% |
| O=C(Nc1cc(C(F)(F)F)ccc1Cl)c1cc(-c2ccc3c(c2)OCCO3)on1 | 116% |
| CCOc1ccc(-c2cnc(NCc3cccc(Cl)c3)n2C)cc1 | 30% (active) |
| CCC1(C)CC(=O)c2c(ccc3oc(C(=O)Nc4ccc(C(C)=O)cc4)c(C)c23)O1 (stereo not drawn) | 78% |
| CCOC(=O)c1cc2c(=O)n3ccccc3nc2n(Cc2ccco2)c1=NC(=O)c1ccc(C)c(C)c1 | 34% (active) |
| COc1ccc(OCC(=O)Nn2cnnc2)cc1 | 73% |
| O=C(NCc1ccc2c(c1)CCN2C(=O)c1ccccc1)Nc1cccc(C(F)(F)F)c1 | 123% |
| COc1ccccc1CC(=O)Nc1cccc(C)n1 | 97% |
| Cc1cccc(OCC(=O)Nc2ccccc2C(=O)OCc2cc(=O)n3ccsc3n2)c1 | 77% |
| Cc1cccc(Nc2nc(-c3ccccc3)c3cc(C)ccc3n2)c1 | 3% (active) |
| COc1ccccc1CNC(=O)C1CCCN(C(=O)c2cnn(-c3ccc(F)cc3)c2-n2cccc2)C1 (stereo not drawn) | 76% |
| COc1ccc(C(=O)Nc2nc3ccccc3n2CCOc2ccc(Cl)cc2)cc1 | -5% (active) |

| Structure (SMILES) | survival |
| --- | --- |
| CCN1CCN(CCCNC(=O)Cn2nc(C)n3c(cc4cc(C)ccc43)c2=O)CC1 | 98% |
| Cc1nc2ccc(NC(=O)C3CC3)cc2c(=O)n1Cc1ccc(F)cc1 | 74% |
| Cc1ccc(C)c(C(=O)CSc2nc(-c3ccccc3)nc3c2CCCC3)c1 | 2% (active) |
| Cc1cc2nc(-c3ccc(OCc4ccc(F)cc4)cc3)cc(C(F)(F)F)n2n1 | 34% (active) |
| COC(=O)c1ccccc1N(C)S(=O)(=O)c1cc2c3c(c1)CC(=O)N3CCC2 | 78% |
| CCCC(=O)Nc1cccc(-c2cn3c(C)csc3n2)c1 | -5% (active) |
| Cc1oc(-c2ccc(Cl)cc2)nc1CN1CCCC(C(=O)NCc2ccc(Cl)cc2)C1 (stereo not drawn) | 59% |
| CCOC(=O)C1CCN(C(=O)Cn2c(=O)oc3cc(S(=O)(=O)N4CCC(C)CC4)ccc32)CC1 | 133% |
| COc1cc(C(=O)Nc2ccc(Cl)c(-c3nc4ncccc4o3)c2)cc(OC)c1OC | 123% |
| O=C(CN1C(=O)COc2ccc(S(=O)(=O)N3CCCC3)cc21)N1CCN(c2ccc(F)cc2)CC1 | 80% |
| O=C(CCOc1ccccc1)N(Cc1cccnc1)c1nc2c(F)cc(F)cc2s1 | 97% |
| CCc1ccc(NC(=O)CN(c2ccc(C)cc2)S(=O)(=O)c2c(C)nn(C)c2C)cc1 | 56% |
| COc1ccc(C(CC(=O)NCc2ccccc2Cl)N2Cc3ccccc3C2=O)cc1OC (stereo not drawn) | 80% |
| CCCSc1oc(-c2ccco2)nc1S(=O)(=O)c1ccc(Br)cc1 | 55% |
| COC(=O)c1cnc(N2CCN(c3ccc(OC)cc3)CC2)c2ccccc12 | 62% |
| CCOc1ccccc1NC(=O)C1CCN(S(=O)(=O)c2c(C)noc2/C=C/c2ccco2)CC1 | 72% |
| Cc1cccc(-c2noc(-c3cccnc3NCc3ccco3)n2)c1 | 44% (active) |
| COc1cc(Cl)c(C)cc1NC(=O)CSc1cc(=O)n(C)c2cc(Cl)ccc12 | 63% |
| O=C(CSC1=Nc2ccccc2N=C(c2ccc(F)cc2)C1)NCc1ccc(Cl)cc1 | 72% |
| Cc1cc(C)cc(NC(=O)c2cccc3c2C(=O)N(C2CCCCC2)C3)c1 | 33% (active) |
| CC(=O)Nc1ccc(S(=O)(=O)NCc2ccc3c(c2)CCN3C(C)=O)cc1 | 89% |
| Cc1cccc(-c2nc(CSc3nncn4c3cc3sccc34)c(C)o2)c1 | 75% |
| CC(C)CC(=O)NCC1(N(C)C)CCCCC1 | 84% |
| O=C(NCc1ccccc1)c1cnc2sc(N3CCCC3)nn2c1=O | 77% |
| COc1ccc(Br)cc1[C@@H]1Nc2ccc(C(=O)O)cc2[C@@H]2C=CC[C@@H]21 | 36% (active) |

| Structure (SMILES) | survival |
| --- | --- |
| O=C(c1ccc2c(c1)N(Cc1ccccc1F)C(=O)c1ccccc1S2=O)N1CCC(Cc2ccccc2)CC1 (stereo not drawn) | 77% |
| O=C(NCCc1ccc(Cl)cc1)c1ccc2c(c1)N(Cc1c(F)cccc1Cl)C(=O)CS2 | 44% (active) |
| CCC(=O)n1nc(-c2cccnc2)nc1NCc1ccc(F)cc1 | 88% |
| COc1ccc(NC(=O)CSC2=Nc3ccccc3C3=NC(CCC(=O)NCc4cccs4)C(=O)N23)cc1 (stereo not drawn) | 93% |
| Cc1ccc(C(=O)Nc2ccccc2C(=O)OCc2cc(=O)n3nc(C(C)C)sc3n2)cc1 | 78% |
| COc1ccc(NC(=O)CCn2c(-c3ccc(F)cc3)cc(C(C)=O)c2C)c(OC)c1 | 124% |
| O=C1c2[nH]nc(-c3ccccc3O)c2C(c2cccc(Cl)c2)N1Cc1cccnc1 (stereo not drawn) | 65% |
| Cc1ccn2c(Nc3ccc4c(c3)OCCO4)c(-c3ccc(C)o3)nc2c1 | 58% (active) |
| Cc1cc(OCC(=O)NC(Cc2c[nH]c3ccccc23)C(=O)O)ccc1Cl (stereo not drawn) | 53% |
| CCN(CC)c1ncnc(Cl)c1Cc1ccc(OC)cc1 | 105% |
| CCN(CC)c1ccc(NC(=O)CN2C(=O)c3cccnc3Oc3ccccc32)c(C)c1 | 116% |
| COc1ccc(NC(=O)NC(C)c2c(-n3cccc3)sc3c2CCN(C)C3)c(OC)c1 (stereo not drawn) | 70% |
| N#Cc1cnc(SCc2ccccc2)nc1N | 39% (active) |
| CCN1C(=O)C(O)(c2c(C)[nH]c3ccccc23)c2ccccc21 (stereo not drawn) | 54% |
| Cc1ccc(C)c(NC(=O)C(CC(C)C)N2Cc3ccccc3C2=O)c1 (stereo not drawn) | 134% |
| COCCCNC(=O)CSc1c2c(nc3ccc(Cl)cc13)CCCC2 | 68% |
| CC(C)(C)C1CCc2nc(NC(=O)COc3ccccc3[N+](=O)[O-])sc2C1 (stereo not drawn) | 106% |
| O=C1c2[nH]nc(-c3ccccc3O)c2C(c2cccc(OCc3ccccc3)c2)N1CCCO (stereo not drawn) | 56% (active) |
| O=C(NCC1CCCO1)C1CC(c2ccccc2O)=NO1 (stereo not drawn) | 91% |
| COc1ccc(NC(=O)C(C)n2nc(-c3ccc(C)c(C)c3)ccc2=O)cc1OC (stereo not drawn) | 69% |
| CCCN(CCC)CC(O)Cn1cc(/C=C/C(=O)c2ccc(OCC)cc2)c2ccccc21 (stereo not drawn) | 11% (active) |
| CC1CN(C(=O)CCC(=O)NCc2cccs2)c2cc(Cl)ccc2O1 (stereo not drawn) | 84% |
| Cc1ccc(-c2nc3sccn3c2Nc2ccccc2C)cc1 | 48% |
